Measured values taken from PubChem BioAssay AID1159580 (chemical genetic matrix, 2015).
Several values for one entry are separate records, joined by “and”; a condition that tells them apart may be missing. Equal entries are not always repeated. In all, about 5,500 compounds went through this assay and about 2,000 (36%) were called active. About 18% were inconclusive and are not listed. Cut-off read from the data, not from the text of the source: active = normalized growth mostly below about 0.91 (no sharp cut-off); inconclusive = no clear call, values can overlap the other calls; inactive = mostly above about 0.92. The list shows a part of the results.

Assay: chemical genetic growth profiling, strain panel (AID 1159580);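 note: tested at 20 µM; growth read once vehicle control cultures reached saturation at 30 °C; 1 = growth at the plate median or of vehicle wells; lower values mean less growth of the strain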
Conditions: growth OD

Measured: normalized growth

CCN(CC)CCCC(C)Nc1ccnc2cc(Cl)ccc12 (stereo not drawn)
inactive: S. cerevisiae deletion strains, locus YJR075W, strain HOC1, hits give low values 1.03 and 1.01 | S. cerevisiae deletion strains, locus YKL009W, strain mrt4, hits give low values 1.03 | S. cerevisiae deletion strains, locus YKL068W, hits give low values 1.01 | S. cerevisiae deletion strains, locus YKL085W, strain MDH1 (second series), hits give low values 0.998 | S. cerevisiae deletion strains, locus YKL085W, strain MDH1, hits give low values 0.998 | S. cerevisiae deletion strains, locus YKL160W, strain elf1, hits give low values 1.03 | S. cerevisiae deletion strains, locus YKR001C, strain vps1, hits give low values 1.01 | S. cerevisiae deletion strains, locus YKR026C, strain gcn3, hits give low values 1.03 | S. cerevisiae deletion strains, locus YKR091W, strain srl3, hits give low values 1.02 | S. cerevisiae deletion strains, locus YLL001W, strain dnm1, hits give low values 1.02 | S. cerevisiae deletion strains, locus YLL026W, hits give low values 1.01 | S. cerevisiae deletion strains, locus YLL041C, strain sdh2, hits give low values 1.02 | S. cerevisiae deletion strains, locus YLR027C, strain aat2, hits give low values 1.01 | S. cerevisiae deletion strains, locus YLR039C, strain RIC1, hits give low values 1.04 | S. cerevisiae deletion strains, locus YLR058C, strain SHM2, hits give low values 1.03 | S. cerevisiae deletion strains, locus YLR102C, strain apc9, hits give low values 1 | S. cerevisiae deletion strains, locus YLR113W, strain HOG1, hits give low values 0.947 | S. cerevisiae deletion strains, locus YLR221C, strain rsa3, hits give low values 1.03 | S. cerevisiae deletion strains, locus YLR258W, strain gsy2, hits give low values 1.01 | S. cerevisiae deletion strains, locus YLR262C, strain YPT6 (second series), hits give low values 1.01 | S. cerevisiae deletion strains, locus YLR262C, strain YPT6, hits give low values 1.01 | S. cerevisiae deletion strains, locus YLR268W, strain sec22, hits give low values 0.998 | S. cerevisiae deletion strains, locus YLR320W, strain mms22, hits give low values 1.01 | S. cerevisiae deletion strains, locus YLR330W, strain CHS5, hits give low values 1.02 | S. cerevisiae deletion strains, locus YLR342W, strain FKS1 (second series), hits give low values 1.03 | S. cerevisiae deletion strains, locus YLR342W, strain FKS1, hits give low values 1.03 | S. cerevisiae deletion strains, locus YLR357W, strain rsc2, hits give low values 1.05 | S. cerevisiae deletion strains, locus YLR370C, strain arc18, hits give low values 1.02 | S. cerevisiae deletion strains, locus YLR371W, strain rom2, hits give low values 1.02 | S. cerevisiae deletion strains, locus YLR384C, strain iki3, hits give low values 1.03 | S. cerevisiae deletion strains, locus YLR418C, strain cdc73, hits give low values 1.07 | S. cerevisiae deletion strains, locus YML016C, strain PPZ1, hits give low values 1.01 | S. cerevisiae deletion strains, locus YML032C, strain rad52, hits give low values 0.996 | S. cerevisiae deletion strains, locus YML120C, strain ndi1, hits give low values 1.01 | S. cerevisiae deletion strains, locus YML124C, strain tub3, hits give low values 1 | S. cerevisiae deletion strains, locus YMR058W, strain fet3, hits give low values 1 | S. cerevisiae deletion strains, locus YMR078C, strain ctf18, hits give low values 1.02 | S. cerevisiae deletion strains, locus YMR125W, strain sto1, hits give low values 1.03 | S. cerevisiae deletion strains, locus YMR129W, hits give low values 1.02 | S. cerevisiae deletion strains, locus YMR205C, strain PFK2, hits give low values 1.04 | S. cerevisiae deletion strains, locus YMR223W, strain ubp8, hits give low values 1.03 | S. cerevisiae deletion strains, locus YMR231W, strain pep5, hits give low values 1.02 | S. cerevisiae deletion strains, locus YMR307W, strain GAS1, hits give low values 1.04 | S. cerevisiae deletion strains, locus YNL067W, strain RPL9B, hits give low values 1.03 | S. cerevisiae deletion strains, locus YNL071W, strain lat1, hits give low values 1 | S. cerevisiae deletion strains, locus YNL128W, strain TEP1, hits give low values 1.04 | S. cerevisiae deletion strains, locus YNL153C, strain GIM3, hits give low values 1.04 | S. cerevisiae deletion strains, locus YNL175C, strain NOP13, hits give low values 1.01 | S. cerevisiae deletion strains, locus YNL183C, strain NPR1, hits give low values 0.918 | S. cerevisiae deletion strains, locus YNL197C, strain WHI3, hits give low values 0.99 | S. cerevisiae deletion strains, locus YNL209W, strain ssb2, hits give low values 1.01 | S. cerevisiae deletion strains, locus YNL224C, strain SQS1, hits give low values 1 | S. cerevisiae deletion strains, locus YNL233W, strain BNI4, hits give low values 1.03 | S. cerevisiae deletion strains, locus YNL248C, strain rpa49, hits give low values 1.04 | S. cerevisiae deletion strains, locus YNL250W, strain rad50, hits give low values 1.02 | S. cerevisiae deletion strains, locus YNL271C, strain bni1, hits give low values 1.01 | S. cerevisiae deletion strains, locus YNL298W, strain CLA4, hits give low values 1.01 | S. cerevisiae deletion strains, locus YNL307C, strain MCK1, hits give low values 1.02 | S. cerevisiae deletion strains, locus YNL322C, strain KRE1 (second series), hits give low values 1.05 | S. cerevisiae deletion strains, locus YNR049C, strain mso1, hits give low values 1.02 | S. cerevisiae deletion strains, locus YNR052C, strain pop2, hits give low values 1.01 | S. cerevisiae deletion strains, locus YOL006C, strain TOP1, hits give low values 1.14 | S. cerevisiae deletion strains, locus YOL012C, strain htz1 2.16 | S. cerevisiae deletion strains, locus YOL147C, strain pex11, hits give low values 1 | S. cerevisiae deletion strains, locus YOR001W, strain rrp6, hits give low values 1.03 | S. cerevisiae deletion strains, locus YOR061W, strain CKA2, hits give low values 1.01 | S. cerevisiae deletion strains, locus YOR069W, strain VPS5, hits give low values 1.01 | S. cerevisiae deletion strains, locus YOR070C, strain gyp1, hits give low values 1.02 | S. cerevisiae deletion strains, locus YOR080W, strain dia2, hits give low values 1.06 | S. cerevisiae deletion strains, locus YOR083W, strain WHI5 (second series), hits give low values 0.986 | S. cerevisiae deletion strains, locus YOR083W, strain WHI5, hits give low values 1.02 | S. cerevisiae deletion strains, locus YOR106W, strain vam3, hits give low values 1.03 | S. cerevisiae deletion strains, locus YOR136W, strain idh2, hits give low values 1.01 | S. cerevisiae deletion strains, locus YOR144C, strain elg1, hits give low values 0.993 | S. cerevisiae deletion strains, locus YOR184W, strain ser1, hits give low values 1.03 | S. cerevisiae deletion strains, locus YOR231W, strain MKK1, hits give low values 0.953 | S. cerevisiae deletion strains, locus YOR265W, strain rbl2, hits give low values 1.02 | S. cerevisiae deletion strains, locus YOR270C, strain vph1, hits give low values 1.01 | S. cerevisiae deletion strains, locus YOR290C, strain snf2, hits give low values 1.01 | S. cerevisiae deletion strains, locus YOR316C, strain cot1, hits give low values 1.01 | S. cerevisiae deletion strains, locus YPL051W, strain arl3, hits give low values 1.02 | S. cerevisiae deletion strains, locus YPL055C, strain LGE1, hits give low values 1.03 and 1.01 | S. cerevisiae deletion strains, locus YPL078C, strain atp4, hits give low values 1.02 | S. cerevisiae deletion strains, locus YPL106C, strain sse1, hits give low values 1.05 | S. cerevisiae deletion strains, locus YPL240C, strain hsp82, hits give low values 1.02 | S. cerevisiae deletion strains, locus YPL241C, strain CIN2, hits give low values 1.01 | S. cerevisiae deletion strains, locus YPL256C, strain CLN2, hits give low values 0.945 | S. cerevisiae deletion strains, locus YPR119W, strain clb2, hits give low values 1.01 | S. cerevisiae deletion strains, locus YPR141C, strain kar3, hits give low values 1.01 | S. cerevisiae deletion strains, locus YPR163C, strain tif3, hits give low values 0.999 | S. cerevisiae deletion strains, locus YPR167C, strain met16, hits give low values 1.01 | S. cerevisiae deletion strains, strain wtn01, hits give low values 1.03 | S. cerevisiae strains, strain wild type, hits give low values 1.01
